The list is not random: actives were taken first. Their share in the collection is about 19%.
CHX counter – counter-screen hit for Shiga toxin inhibitors, cycloheximide | cell reporter, cycloheximide protein synthesis inhibition counterscreen | max response, % | 300,000 compounds, 12% hits; in the data active means max response mostly above about 13%, no sharp cut-off; inactive means mostly below about 14%; further: read at 38.3 µM for the half of the compounds with a filed dose; 0% is about no effect
LASV entry inh – Lassa virus entry inhibition; Lassa virus pseudotype entry inhibition, cell reporter; Potency, µM (highest dose often 37.9 µM), for the others: at the top dose activity change, negative = inhibition, actives largely listed as inhibitors; 300,000 compounds, 1.2% hits; AID 540256; calls by dose curve; tested in HEK293 cells; further: potency means the concentration at half of the fitted maximal effect; on the % scale 0 is the no-effect control and ±100 the full control effect; nearly all actives have a fitted effect of over 50% in size
Pf growth 48h – P. falciparum growth inhibition at 48 hours (one generation) | AID 504832 | Potency, µM (doses to about 28.7 µM), without a hit: top-dose activity change, negative = inhibition, hits mostly inhibitors | P. falciparum luciferase growth in erythrocytes, 48 h | 310,000 compounds, 5.9% hits; further: potency means the concentration at half of the fitted maximal effect; on the % scale 0 is the no-effect control and ±100 the full control effect
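First compound was added to culture medium, then infected red cells at 0.1% parasitemia and 2% hematocrit (final). After incubation at 37 C under 5% CO2, luciferase detection reagent was dispensed and light output recorded.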
MARV entry inh – blocks Marburg virus binding to or entry into cells; Marburg virus pseudotyped entry inhibition, cell reporter; Potency, µM (doses to about 37.8 µM), for inactives: at the highest dose activity change, negative = inhibition, most hits filed as inhibitors; 300,000 compounds, 1.8% hits; AID 540276; calls by dose curve; tested in HEK293 cells; further: potency means the concentration at half of the fitted maximal effect; on the % scale 0 is the no-effect control and ±100 the full control effect
Pf growth 96h – P. falciparum growth inhibition at 96 hour, primary screen for plastid delayed-death inhibitors; Potency, µM (doses to about 28.7 µM), for the others: at the highest dose activity change, negative = inhibition, most hits filed as inhibitors; AID 504834; P. falciparum luciferase reporter growth, 96 h; 320,000 compounds, 6.9% hits; further: potency means the concentration at half of the fitted maximal effect; on the % scale 0 is the no-effect control and ±100 the full control effect
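Erythrocytes infected with luciferase-expressing P. falciparum were dispensed at 2% hematocrit and 0.05% parasitemia (final), then incubated with compounds 96 hours at 37 C in 5% CO2. Luminescence after detection reagent addition reported growth.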
Shiga toxin inh – blocks Shiga toxin action in Vero cells; Vero cells, Shiga toxin protein synthesis inhibition reporter; inhibition, % at 38.7 µM; 290,000 compounds, 9.2% hits; in the data active means inhibition mostly above about 28%, no sharp cut-off; inactive means mostly below about 43%; further: 0% is about no effect
Active calls of the source: *; [ ] = another dose, or the depositor's remark. Unless noted, the call rests on the fitted dose curve; in most records, active means well fitted inhibition curve with a large enough effect; inconclusive means small, poorly fitted or top-dose-only effect, or another doubt; inactive means no such curve, though single readings can be large or run the other way.

Results for Cn1cccc1C(=O)NC(=O)COC(=O)c1cc(S(=O)(=O)N2CCCCC2)ccc1Cl ?
CHX counter: -3; LASV entry inh: 2%; Pf growth 48h: 6%; MARV entry inh: -7%[46.1 µM]; Pf growth 96h: 35%; Shiga toxin inh: -12

What do the screens show for `CN(Cc1ccccc1)S(=O)(=O)c1ccc(Cl)c(C(=O)O)c1`?
CHX counter: -6; LASV entry inh: 13%[46.1 µM]; Pf growth 48h: -10%; MARV entry inh: 2%[46.1 µM]; Pf growth 96h: 38%; Shiga toxin inh: -10

How did Cc1ccc(COC(=O)c2cc(S(=O)(=O)N3CCOCC3)ccc2C)cc1 do in these assays?
Pf growth 48h: 9.3µM*; Pf growth 96h: 13µM*

How did Cc1ccc(C)c(OCC(=O)Nc2cc(NC(=O)COc3cc(C)ccc3C)cc(C(=O)O)c2)c1 do in these assays?
CHX counter: -2; LASV entry inh: 8%; Pf growth 48h: 15%; MARV entry inh: 5%; Pf growth 96h: 8.3µM*; Shiga toxin inh: 13

What do the screens show for `Cc1ccc(NC(=O)C2CCN(S(=O)(=O)c3ccc4c(c3)NC(=O)C(C)S4)CC2)cc1Cl` (centres undefined)?
CHX counter: -2; Pf growth 48h: 13µM*; Pf growth 96h: inconclusive; Shiga toxin inh: 2

What do the screens show for `O=C(O)C(Oc1ccc2ccccc2c1)c1ccccc1` (centres undefined)?
LASV entry inh: 4%; MARV entry inh: -5%[46.1 µM]

Results for O=C(O)c1ccc(S(=O)(=O)N2CCC(n3nnc4cc(C(F)(F)F)ccc43)CC2)cc1 ?
CHX counter: -4; LASV entry inh: 9%; Pf growth 48h: -6%; MARV entry inh: 14%[46.1 µM]; Pf growth 96h: inconclusive; Shiga toxin inh: -4

Results for Cc1ccc(F)c(C2=CC(=O)C[C@H](c3ccc(F)cc3)C2)c1 ?
Pf growth 48h: -2%; Pf growth 96h: inconclusive

How did C/C(=N\NS(=O)(=O)c1cccc([N+](=O)[O-])c1)c1cccnc1 do in these assays?
CHX counter: 1; LASV entry inh: 16%; Pf growth 48h: -2%; MARV entry inh: -14%[46.1 µM]; Pf growth 96h: 100%[5.75 µM]; Shiga toxin inh: 26

What do the screens show for `Cc1ccc(NC(=O)NNC(=O)C2CCN(Cc3ccc(F)cc3Cl)CC2)cc1`?
CHX counter: 1; Pf growth 48h: inconclusive; Pf growth 96h: inconclusive; Shiga toxin inh: -5

What do the screens show for `O=C(N/N=C/c1ccccc1)c1cc(-c2ccc3c(c2)OCO3)n[nH]1`?
CHX counter: 14*; LASV entry inh: -1%[46.1 µM]; Pf growth 48h: 18%; MARV entry inh: -22%[46.1 µM]; Pf growth 96h: 7%; Shiga toxin inh: -6

What do the screens show for `COCCN(C(C)=O)c1nnc(-c2cnccn2)s1`?
CHX counter: 4; LASV entry inh: 25%; Pf growth 48h: 28%; MARV entry inh: 13%; Pf growth 96h: 2.3µM*; Shiga toxin inh: -11

Results for Cc1cc(C)n(CCC(=O)N2CCCC(Nc3ccc(F)cc3)C2)n1 (centres undefined) ?
LASV entry inh: 22%; MARV entry inh: 0%

What do the screens show for `O=C(/C=C/c1ccc2c(c1)OCO2)N1CCN(c2ccc(Cl)cc2)CC1`?
CHX counter: -2; LASV entry inh: -8%; Pf growth 48h: 32%; MARV entry inh: inconclusive; Pf growth 96h: -2%; Shiga toxin inh: -3

Results for Cc1ccc(-c2nnc(Nc3ccc4c(c3)OCO4)c3ccccc23)cc1S(N)(=O)=O ?
CHX counter: -4; LASV entry inh: -28%; Pf growth 48h: inconclusive; MARV entry inh: inconclusive; Pf growth 96h: 2.9µM*; Shiga toxin inh: -14

Results for Fc1ccccc1CNCCCSc1nnnn1-c1ccccc1 ?
LASV entry inh: -1%[46.1 µM]; MARV entry inh: 3%[46.1 µM]

Results for Cc1[nH]c2ccccc2c1CCN(Cc1cccnc1)C(=S)Nc1ccc(F)cc1 ?
CHX counter: 1; Pf growth 48h: inconclusive; Pf growth 96h: -64%; Shiga toxin inh: -11

How did O=S(=O)(NCC(c1cccnc1)N1CCN(c2ccccc2F)CC1)c1cccs1 (centres undefined) do in these assays?
CHX counter: 6; Pf growth 48h: 13µM*; MARV entry inh: 2%; Pf growth 96h: inconclusive; Shiga toxin inh: 12

What do the screens show for `O=C(NCc1ccco1)c1cc(-c2cccnc2)nc2ccccc12`?
CHX counter: 6; LASV entry inh: 3%; Pf growth 48h: -1%; MARV entry inh: inconclusive; Pf growth 96h: 0%; Shiga toxin inh: -5

What do the screens show for `O=C(Nc1nnc(SCC(=O)N2CCCC2)s1)C1CC(=O)N(c2ccc(F)cc2)C1` (centres undefined)?
CHX counter: -3; LASV entry inh: inconclusive; Pf growth 48h: -23%; MARV entry inh: inconclusive; Pf growth 96h: 12µM*; Shiga toxin inh: 9

What do the screens show for `CC(NCc1ccc(F)cc1)C(=O)NC1CCCCC1` (centres undefined)?
CHX counter: 7.1*; LASV entry inh: 0%; Pf growth 48h: 24%; MARV entry inh: 17%[46.1 µM]; Pf growth 96h: -6%; Shiga toxin inh: 53*

How did CC1=C(C(=O)N2CCOCC2)C(c2c(F)cccc2F)NC(=O)N1 (centres undefined) do in these assays?
CHX counter: -3; LASV entry inh: 30%[46.1 µM]; Pf growth 48h: 7%; MARV entry inh: 3%[46.1 µM]; Pf growth 96h: 27%; Shiga toxin inh: -11

What do the screens show for `O=S1(=O)CC2NC(=S)N(c3cccc(Br)c3)C2C1` (centres undefined)?
CHX counter: 1; Pf growth 48h: 9%; Pf growth 96h: 18%; Shiga toxin inh: 16

How did COc1ccc(-n2c(-c3ccc(Br)cc3)c[n+]3c2CCCCC3)cc1 do in these assays?
CHX counter: -1; LASV entry inh: inconclusive; Pf growth 48h: 1µM*; MARV entry inh: inconclusive; Pf growth 96h: 0.59µM*; Shiga toxin inh: 6

How did CCn1c(SCC(=O)Nc2ccc(N3CCOCC3)cc2)nnc1-c1ccco1 do in these assays?
LASV entry inh: -3%; Pf growth 48h: -1%; MARV entry inh: 14%; Pf growth 96h: 10µM*

What do the screens show for `COc1ccc(C2C3=C(CC(C)(C)CC3=O)Oc3ncn(Cc4ccccc4)c(=N)c32)cc1` (centres undefined)?
CHX counter: -6; LASV entry inh: inconclusive; MARV entry inh: inconclusive; Pf growth 96h: 13µM*; Shiga toxin inh: -12

Results for COC(=O)C1CCN(C(=O)/C=C/c2ccc(OC)cc2)CC1 ?
CHX counter: 49*; LASV entry inh: inconclusive; Pf growth 48h: 166%; MARV entry inh: -3%; Shiga toxin inh: 93

Results for CCOCCCNC(=S)NCCc1ccccc1 ?
CHX counter: 43*; LASV entry inh: inconclusive; Pf growth 48h: 36%; MARV entry inh: inconclusive; Pf growth 96h: inconclusive; Shiga toxin inh: 108*

What do the screens show for `CCn1ncc(/C=N\NC(=O)c2csc3ccccc23)c1C`?
CHX counter: 12; LASV entry inh: -8%; Pf growth 48h: 9%; MARV entry inh: -21%[46.1 µM]; Pf growth 96h: 0%; Shiga toxin inh: 53*

What do the screens show for `CC1CCCC(C)N1S(=O)(=O)c1ccc(NC(=O)CCN2C(=O)C3CC=CCC3C2=O)cc1` (centres undefined)?
LASV entry inh: 5%[46.1 µM]; Pf growth 48h: inconclusive; MARV entry inh: inconclusive; Pf growth 96h: 0%

Assay outcomes as filed in PubChem BioAssay.
